This note sets out measurements from PubChem BioAssay (NCATS).

Inconclusive results are not listed. Active and inactive are the calls of the source. Calls follow the shape of the dose curve; as a rule, active = well fitted curve in the direction sought with a large enough effect; inconclusive = small, poorly fitted or top-dose-only effect, or another doubt; inactive = no such curve, though single readings can be large; an effect the other way counts as inactive or inconclusive.

Test [1] is described as follows: Quantitative high throughput screen for delayed death inhibitors of the malarial parasite plastid, 96 hour incubation (AID 488745). Also: nearly all actives have a fitted effect of over 70% in size. Also: potency is read from the fitted curve at half-maximal effect. In outline: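 Luciferase-expressing P. falciparum, infected RBCs 2% Hct/0.1% parasitemia (final); 96 h cpd exposure, 37 C, 5% CO2; RPMI 1640 + 0.5% Albumax, bicarbonate, gentamycin. Readout: luminescence loss = growth inhibition.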
Test [2] can be described thus: Quantitative high throughput screen for delayed death inhibitors of the malarial parasite plastid, 48 hour incubation (AID 488752). Also: nearly all actives have a fitted effect of over 65% in size. Also: potency is read from the fitted curve at half-maximal effect. In outline: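 Luciferase-expressing P. falciparum in RBCs, 2% Hct, 0.1% parasitemia final; RPMI 1640 + 0.5% Albumax; 48 h, 37 C, 5% CO2; luminescence readout, signal drop = growth inhibition.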
Test [3] deals with Thioredoxin reductase 1, cytoplasmic (Rattus norvegicus) (UniProt O89049). Kind of test: qHTS Assay for Substrates of Mammalian Selenoprotein Thioredoxin Reductase 1 (TrxR1) (AID 488772).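 Also: series mostly up to about 57 µM; a drop in NADPH fluorescence below the no-compound background marks a TrxR1 substrate.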 In outline:
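In this dual-purpose format, potential substrates are identified from the first fluorescence read after selenite addition, not from the 8-minute delta. Rat enzyme is preincubated with NADPH and then with compound at ~22 deg C.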
On the technique in general: In qHTS, concentration-response curves come from the screen itself.

For test [4] the target is unchanged. Description: qHTS Assay for Inhibitors of Mammalian Selenoprotein Thioredoxin Reductase 1 (TrxR1) (AID 488773).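 Also: drop in NADPH fluorescence over an 8 min run after selenite addition; series mostly up to about 57 µM; nearly all actives have a fitted effect of over 40% in size.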 The following applies: Potency: inhibition. In outline:
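Inhibition is scored from the loss of NADPH fluorescence between first and last reads of an 8-min kinetic run. Selenite (400 uM) was the substrate, added after 15 min compound preincubation at room temperature.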

Test [5] deals with Flap endonuclease 1 (Homo sapiens) (UniProt P39748). Description: qHTS Validation Assay for the Inhibitors of Human Flap endonuclease 1 (FEN1) (AID 488816). In outline:
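qHTS format: compounds and 10 nM FEN1 incubated 15 min at room temperature before adding 50 nM substrate. Cleavage followed by reads at 0 and 15 min; normalized data fitted to a four-parameter Hill curve.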

Test [6] concerns the target Chromobox protein homolog 1 (Homo sapiens) (UniProt P83916). Kind of test: qHTS Validation Assay for Inhibitors of HP1-beta Chromodomain Interactions with Methylated Histone Tails (AID 488953). Also: nearly all actives have a fitted effect of over 50% in size. Also: potency is read from the fitted curve at half-maximal effect. In outline:
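AlphaScreen proximity readout: streptavidin donor and Ni-chelate acceptor beads, 10 ug/mL final, 30 min dark, RT. Complex of 50 nM HP1-beta and 50 nM b-H3(1-18)K9me3 formed 30 min, then compound-treated 30 min; PBS pH 7.4/0.01% Tween-20.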

The target in test [7] is Methanococcus maripaludis chaperonin (MmCpn) (UniProt Q6LX38). Description: High-Throughput Screening for Modulators of Cytosolic Chaperonin Activity: MmCpn Primary Screen (AID 488978).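 Also: 50 nM MmCpn enzyme hydrolysing 30 µM ATP at 37 °C.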 In outline:
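ADP formation read by HTRF Transcreener, 665/590 nm emission after 320 nm excitation. Enzyme: archaeal chaperonin at 50 nM final; substrate ATP 30 uM final; 10 min, 37C, after 5 min compound preincubation at RT.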

Test [8] addresses Transient receptor potential cation channel subfamily V member 1 (Homo sapiens) (UniProt Q8NER1). Kind of test: HTS Assay for Compounds that Act as Enhancers of the Vanilloid Receptor 1 (AID 488979). In outline:
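Calcium influx kinetics via Fluo-8 (480/520 nm) in TRPV1-expressing cells, 2000/well cultured overnight at 35.5C. Compound-alone read 3 min (agonist phase), followed by EC20 capsaicin challenge for 2 min (enhancer phase).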

Test [9] concerns the target Thyrotropin receptor (Homo sapiens) (UniProt P16473). Kind of test: qHTS Assay for Antagonists of the Thyroid Stimulating Hormone Receptor (AID 488980). Also: series mostly up to about 58 µM. In outline: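 TSHR-HEK293 cells; 70 uM RO 20-1724 PDE inhibitor; compound + EC80 TSH (4 nM final); anti-cAMP cryptate antibody/cAMP-d2 in lysis buffer, 30 min RT; HTRF 665/620 nm read.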
In test [10] the target is M-phase phosphoprotein 8 (Homo sapiens) (UniProt Q99549). Description: qHTS Validation Assay for Inhibitors for MPP8 Chromodomain Interactions with Methylated Histone Tails (AID 488949). Also: nearly all actives have a fitted effect of over 55% in size. Also: potency is read from the fitted curve at half-maximal effect. In outline: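 AlphaScreen read-out: streptavidin donor and nickel chelate acceptor beads (final 10 ug/mL), 30 min in the dark at RT. Complex of 50 nM MPP8 and 50 nM b-H3(1-18)K9me3 peptide had been exposed to compounds for 30 min beforehand.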
M-phase phosphoprotein 8 (Homo sapiens), sequence (Q99549 whole entry, looked up): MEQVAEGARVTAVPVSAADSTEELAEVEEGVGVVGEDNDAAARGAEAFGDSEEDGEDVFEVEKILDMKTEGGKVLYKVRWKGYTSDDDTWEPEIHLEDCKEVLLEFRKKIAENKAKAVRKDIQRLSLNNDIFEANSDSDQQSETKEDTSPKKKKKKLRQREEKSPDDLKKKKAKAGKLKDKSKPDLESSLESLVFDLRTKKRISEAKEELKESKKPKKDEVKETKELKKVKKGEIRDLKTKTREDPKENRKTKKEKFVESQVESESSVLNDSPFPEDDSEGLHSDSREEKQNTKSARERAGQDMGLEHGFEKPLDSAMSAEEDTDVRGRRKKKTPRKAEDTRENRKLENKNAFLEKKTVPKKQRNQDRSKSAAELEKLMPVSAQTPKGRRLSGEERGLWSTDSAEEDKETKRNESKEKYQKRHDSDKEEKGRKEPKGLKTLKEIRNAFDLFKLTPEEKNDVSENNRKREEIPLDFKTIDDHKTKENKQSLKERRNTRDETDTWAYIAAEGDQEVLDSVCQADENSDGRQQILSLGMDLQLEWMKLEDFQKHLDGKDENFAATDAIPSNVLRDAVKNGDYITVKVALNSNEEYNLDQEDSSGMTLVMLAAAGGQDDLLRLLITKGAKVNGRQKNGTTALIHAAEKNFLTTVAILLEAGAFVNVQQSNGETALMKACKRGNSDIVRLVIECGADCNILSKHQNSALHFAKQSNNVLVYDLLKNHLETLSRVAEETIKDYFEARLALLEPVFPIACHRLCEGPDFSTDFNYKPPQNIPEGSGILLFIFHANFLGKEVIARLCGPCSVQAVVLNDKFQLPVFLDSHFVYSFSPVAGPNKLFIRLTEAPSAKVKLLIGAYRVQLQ

Flap endonuclease 1 (Homo sapiens), sequence (P39748 whole entry, looked up): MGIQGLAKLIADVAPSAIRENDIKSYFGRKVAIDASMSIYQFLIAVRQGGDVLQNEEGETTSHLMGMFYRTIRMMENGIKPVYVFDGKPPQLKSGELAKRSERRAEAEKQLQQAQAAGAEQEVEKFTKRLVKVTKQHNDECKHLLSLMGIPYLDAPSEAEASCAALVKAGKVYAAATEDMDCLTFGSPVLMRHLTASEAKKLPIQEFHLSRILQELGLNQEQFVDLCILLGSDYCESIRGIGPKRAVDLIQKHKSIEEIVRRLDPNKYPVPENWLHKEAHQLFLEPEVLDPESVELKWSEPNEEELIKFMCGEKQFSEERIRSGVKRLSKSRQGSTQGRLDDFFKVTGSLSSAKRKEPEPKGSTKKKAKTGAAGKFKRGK
Transient receptor potential cation channel subfamily V member 1 (Homo sapiens), sequence (Q8NER1 whole entry, looked up): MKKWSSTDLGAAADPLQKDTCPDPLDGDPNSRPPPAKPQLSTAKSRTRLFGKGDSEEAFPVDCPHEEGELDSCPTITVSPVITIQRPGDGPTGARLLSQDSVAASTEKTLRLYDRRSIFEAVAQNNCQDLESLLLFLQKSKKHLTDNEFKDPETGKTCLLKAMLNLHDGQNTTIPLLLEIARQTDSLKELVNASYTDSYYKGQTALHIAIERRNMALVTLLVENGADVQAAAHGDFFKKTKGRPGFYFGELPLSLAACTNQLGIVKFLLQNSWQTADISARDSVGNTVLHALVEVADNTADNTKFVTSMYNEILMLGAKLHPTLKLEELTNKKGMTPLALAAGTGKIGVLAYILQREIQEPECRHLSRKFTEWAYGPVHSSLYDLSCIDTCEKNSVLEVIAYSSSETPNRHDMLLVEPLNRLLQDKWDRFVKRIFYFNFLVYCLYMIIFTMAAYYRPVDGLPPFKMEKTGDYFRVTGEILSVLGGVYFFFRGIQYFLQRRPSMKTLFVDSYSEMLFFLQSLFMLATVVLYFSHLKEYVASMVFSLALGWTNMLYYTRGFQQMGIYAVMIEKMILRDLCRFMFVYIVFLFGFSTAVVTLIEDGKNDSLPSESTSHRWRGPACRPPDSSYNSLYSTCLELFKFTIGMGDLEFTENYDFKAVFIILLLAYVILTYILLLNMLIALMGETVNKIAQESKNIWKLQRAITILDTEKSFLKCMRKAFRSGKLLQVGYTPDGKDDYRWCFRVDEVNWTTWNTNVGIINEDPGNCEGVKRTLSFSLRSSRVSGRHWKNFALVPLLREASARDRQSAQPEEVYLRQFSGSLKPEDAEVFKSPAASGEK
Thyrotropin receptor (Homo sapiens), sequence (P16473 whole entry, looked up): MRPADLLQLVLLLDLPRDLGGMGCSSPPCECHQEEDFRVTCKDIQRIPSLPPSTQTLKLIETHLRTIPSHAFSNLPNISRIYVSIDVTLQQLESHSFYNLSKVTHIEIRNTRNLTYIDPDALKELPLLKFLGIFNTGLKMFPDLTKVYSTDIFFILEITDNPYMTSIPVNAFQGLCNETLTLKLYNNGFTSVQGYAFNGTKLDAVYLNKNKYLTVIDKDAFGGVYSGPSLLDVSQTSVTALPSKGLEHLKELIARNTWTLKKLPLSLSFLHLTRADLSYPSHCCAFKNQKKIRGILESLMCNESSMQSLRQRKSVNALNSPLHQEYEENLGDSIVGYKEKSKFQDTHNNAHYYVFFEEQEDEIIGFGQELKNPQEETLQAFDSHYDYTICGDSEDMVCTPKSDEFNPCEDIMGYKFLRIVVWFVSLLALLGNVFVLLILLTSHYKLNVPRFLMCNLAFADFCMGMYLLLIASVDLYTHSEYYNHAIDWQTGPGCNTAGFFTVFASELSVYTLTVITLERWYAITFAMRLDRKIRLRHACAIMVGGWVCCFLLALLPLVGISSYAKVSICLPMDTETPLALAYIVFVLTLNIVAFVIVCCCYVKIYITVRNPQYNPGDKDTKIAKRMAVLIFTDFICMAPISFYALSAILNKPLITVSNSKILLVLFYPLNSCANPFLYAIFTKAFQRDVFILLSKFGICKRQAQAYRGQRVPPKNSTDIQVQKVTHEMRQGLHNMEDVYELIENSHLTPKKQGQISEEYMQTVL
Chromobox protein homolog 1 (Homo sapiens), sequence (P83916 whole entry, looked up): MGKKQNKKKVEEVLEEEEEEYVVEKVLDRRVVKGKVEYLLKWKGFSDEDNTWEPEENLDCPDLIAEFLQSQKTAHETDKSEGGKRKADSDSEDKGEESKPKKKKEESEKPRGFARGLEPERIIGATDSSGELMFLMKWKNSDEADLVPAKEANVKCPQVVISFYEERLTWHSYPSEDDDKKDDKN
Methanococcus maripaludis chaperonin (MmCpn), sequence (Q6LX38 1-543): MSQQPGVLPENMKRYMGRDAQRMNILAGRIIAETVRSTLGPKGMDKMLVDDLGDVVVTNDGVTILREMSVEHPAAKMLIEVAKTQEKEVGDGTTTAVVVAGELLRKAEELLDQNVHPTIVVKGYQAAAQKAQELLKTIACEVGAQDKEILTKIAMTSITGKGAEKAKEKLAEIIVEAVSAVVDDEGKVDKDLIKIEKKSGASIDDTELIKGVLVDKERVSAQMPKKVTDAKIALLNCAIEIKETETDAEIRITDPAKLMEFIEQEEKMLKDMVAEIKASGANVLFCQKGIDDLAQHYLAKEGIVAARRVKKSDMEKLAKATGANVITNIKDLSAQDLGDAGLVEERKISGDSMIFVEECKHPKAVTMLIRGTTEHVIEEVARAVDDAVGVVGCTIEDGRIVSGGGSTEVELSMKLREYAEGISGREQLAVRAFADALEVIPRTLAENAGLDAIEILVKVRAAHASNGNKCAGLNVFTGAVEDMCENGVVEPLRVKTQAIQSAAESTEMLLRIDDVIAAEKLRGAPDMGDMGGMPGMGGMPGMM
Thioredoxin reductase 1, cytoplasmic (Rattus norvegicus), sequence (O89049 whole entry, looked up): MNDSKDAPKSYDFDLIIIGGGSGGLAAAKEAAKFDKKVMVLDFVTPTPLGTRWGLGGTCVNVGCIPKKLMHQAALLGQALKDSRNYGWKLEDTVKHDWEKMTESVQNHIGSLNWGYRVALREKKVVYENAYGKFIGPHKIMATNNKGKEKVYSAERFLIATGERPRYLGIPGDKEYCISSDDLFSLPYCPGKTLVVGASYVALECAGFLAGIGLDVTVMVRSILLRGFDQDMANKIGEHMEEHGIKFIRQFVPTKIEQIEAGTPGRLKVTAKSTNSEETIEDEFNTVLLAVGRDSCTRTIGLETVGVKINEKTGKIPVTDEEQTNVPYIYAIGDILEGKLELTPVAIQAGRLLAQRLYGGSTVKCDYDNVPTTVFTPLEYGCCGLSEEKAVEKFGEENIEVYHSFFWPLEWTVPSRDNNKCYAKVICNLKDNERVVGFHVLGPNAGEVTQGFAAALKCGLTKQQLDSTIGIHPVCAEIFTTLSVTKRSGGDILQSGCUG

On to `CN=C(NC#N)NCCSCc1nc[nH]c1C`, for which the Potency entry in [1], in test [2], in test [4], in test [5] and in test [6] was “inactive” in each case. Further, the outcome in test [3], in [7], in test [8] and in [9] was inactive.

In the case of `CCOC(=O)c1cnc2c(cnn2CC)c1NN=C(C)C`, the Potency entry in test [1], in test [2], in [4], in test [5], in test [10] and in test [6] was “inactive” in each case. The call in [3], in test [7] and in test [8] was inactive.

On to `COCCc1ccc(OCC(O)CNC(C)C)cc1` (stereo not given), for which the Potency entry in test [1], in test [2], in test [4], in test [5], in test [10] and in test [6] was “inactive” each time. The outcome in test [7] and in test [8] was inactive.

With `c1cc(CN2CCCCC2)cc(OCCCNc2nc3ccccc3s2)c1`, the Potency in test [1] is 2.94 µM (active); in [2], 8.28 µM (active). Further, the molecule was called inactive in test [3] and in test [7]. The Potency result in test [4], in [5] and in [10] was “inactive” throughout.

`COC(=O)[C@H]1[C@H]2C[C@@H]3c4[nH]c5cc(OC)ccc5c4CCN3C[C@H]2C[C@@H](OC(=O)c2cc(OC)c(OC)c(OC)c2)[C@@H]1OC`: the Potency was 0.928 µM (active) in test [1], 1.47 µM (active) in [2], 20 µM (active) in test [10] and 39.8 µM (active) in test [6]. Besides, the outcome in test [3], in test [7] and in [8] was inactive. Besides, the Potency result in test [4] and in test [5] was “inactive” throughout.

Consider `CC(C)[N+](C)(CCOC(=O)C1c2ccccc2Oc2ccccc21)C(C)C`, for which the results for the Potency in test [1] and in test [2] were 3.29 µM (active) and 4.65 µM (active), respectively. Moreover, the call in test [3], in test [7], in [8] and in test [9] was inactive. Also, the Potency entry in [4], in test [5], in test [10] and in [6] was “inactive” throughout.

As to `CCn1ccnc1CC1COc2ccccc2O1` (stereo not given), the Potency result in [1], in test [2], in test [4], in test [5], in [10] and in [6] was “inactive” in each case. Besides, the outcome in test [3], in test [7], in test [8] and in test [9] was inactive.

As to `CCCCCN(CCCCC)C(=O)C(CCC(=O)O)NC(=O)c1ccc(Cl)c(Cl)c1` (stereo not given), the Potency entry in test [1], in test [2], in test [4], in test [5], in test [10] and in test [6] was “inactive” in each case. The result in test [3], in test [7], in test [8] and in test [9] was inactive.

Turning to `CNC1(C)C2CCC(C2)C1(C)C` (stereo not given), the Potency entry in [1], in test [2], in test [4], in [5], in [10] and in [6] was “inactive” each time. The call in test [3], in test [7], in test [8] and in test [9] was inactive.

With `c1ccc2c(c1)CCCC2C1=NCCN1` (stereo not given), the Potency entry in test [1], in test [2], in test [4], in test [5], in test [10] and in test [6] was “inactive” each time. Also, the outcome in test [7] and in test [8] was inactive.

With `C[N+](C)(C)CCCCCCCCCC[N+](C)(C)C`, the Potency was 0.329 µM (active) in [1] and 1.04 µM (active) in test [2]. The molecule was called inactive in [3], in [7], in [8] and in test [9]. Besides, the Potency entry in test [4], in test [10] and in test [6] was “inactive” in each case.

As for `CC1=NS(=O)(=O)c2cc(Cl)ccc2N1`, the Potency entry in test [1], in [2], in test [4], in test [5], in test [10] and in test [6] was “inactive” in each case. Moreover, the result in [7] and in test [8] was inactive.

`Cc1scc2c1N(C(=O)CN1CCN(C)CC1)c1ccccc1NC2=O`: the Potency entry in [1], in test [2] and in test [10] was “inactive” each time. In addition, the molecule was classed as inactive in test [3], in [7], in [8] and in test [9].

With `C(=C\c1ccccc1)/CN1CCN(C(c2ccccc2)c2ccccc2)CC1`, the Potency result in test [1], in test [4], in [5] and in [10] was “inactive” throughout. The result in test [3], in [7] and in test [8] was inactive.

Take `CC(=O)OC(C)C[N+](C)(C)C` (stereo not given): the Potency result in test [1], in test [4], in test [5], in [10] and in [6] was “inactive” in each case. Besides, the call in [3], in [7], in [8] and in [9] was inactive.

Turning to `CN(C)CC[C@@H](c1ccc(Br)cc1)c1ccccn1`, the Potency result in test [1], in [4], in test [5], in [10] and in test [6] was “inactive” each time. Further, the molecule was classed as inactive in [3], in test [7] and in [8].

As for `CN(C)C(=O)Oc1ccc[n+](C)c1`, the Potency entry in [1], in test [4] and in test [5] was “inactive” throughout. The outcome in test [3], in test [7], in test [8] and in test [9] was inactive.

Take `CC(N=C(NC#N)Nc1ccncc1)C(C)(C)C` (stereo not given): the Potency result in test [1], in test [4], in [10] and in test [6] was “inactive” in each case. For the same molecule, the result in test [3], in test [7] and in [8] was inactive.

Regarding `COc1ccc(CCN(C)CCCC(C#N)(c2cc(OC)c(OC)c(OC)c2)C(C)C)cc1OC` (stereo not given), the Potency in [1] is 11.7 µM (active). The result in test [3], in test [7] and in [8] was inactive. The Potency entry in [4], in test [5], in test [10] and in test [6] was “inactive” in each case.

On to `O=C1CC2(CCCC2)CC(=O)N1CCCCN1CCN(c2ncccn2)CC1`, for which the Potency result in test [1], in test [4], in [5] and in [10] was “inactive” throughout. Besides, the molecule was called inactive in test [3], in test [7], in [8] and in test [9].

`CC(=O)Nc1nnc(S(N)(=O)=O)s1`: the Potency result in [1], in test [2], in [4], in [5], in [10] and in test [6] was “inactive” each time. Also, the call in [7], in [8] and in [9] was inactive.

Regarding `CN(C)CCCN1c2ccccc2Sc2ccccc21`, the Potency result in test [1], in test [2], in [4], in test [5] and in test [10] was “inactive” throughout. Moreover, the result in [7] was inactive.

For the molecule `CC1=C(C)C(=O)C(CCCCC#CCCCC#CCO)=C(C)C1=O`, the Potency was 10.4 µM (active) in test [1], 8.28 µM (active) in test [2], 31.6 µM (active) in [10] and 31.6 µM (active) in test [6]. The Potency entry in test [5] was “inactive”. Further, the outcome in [7] and in test [8] was inactive.
